Growth data for 11 molecules are collected here from PubChem BioAssay (NCI).

Structures are written as SMILES. This is part of a sample that, as a whole, favours compounds with a hit. Of some 83,000 tested, about 20% had one in any assay.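 Interpretation: 100, growth as untreated; towards 0, rising growth inhibition; 0, no net growth; 0 to -100, cell death. Compounds scoring below 10 were considered active.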 Values without a mark were called inactive. Active and inactive are the calls of the source.

Assay in all cases: NCI-60 one-dose screen, 48 h (100 = growth as untreated, 0 = no growth, -100 = all killed)
Holding throughout (conditions): 10 µM unless noted

Experiment [1] has as its system SR leukemia.
For experiment [2], the system named is RPMI-8226 leukemia.
Experiment [3] deals with OVCAR-8 ovarian.
Experiment [4] deals with OVCAR-5 ovarian.
In experiment [5] the test system is OVCAR-4 ovarian.
The test system of experiment [6] is SK-OV-3 ovarian.
Experiment [7] concerns IGROV1 ovarian.
The test system of experiment [8] is OVCAR-3 ovarian.
Experiment [9] relates to HS 578T breast.
The subject of experiment [10] is NCI/ADR-RES ovarian.
For experiment [11], the system named is T-47D breast.
Experiment [12] concerns BT-549 breast.
In experiment [13] the test system is MDA-MB-435 melanoma.
Experiment [14] concerns SW-620 colon.
Experiment [15] concerns MCF7 breast.
Experiment [16] relates to HCT-116 colon.
Experiment [17] has as its system HCC-2998 colon.
Experiment [18] concerns KM12 colon.

Turning to `CC(C)=CC(=O)N[C@@H]1CC2CCC3C(CC[C@@]4(C)C3CC[C@@H]4C(C)N(C)C)[C@@]2(C)C[C@@H]1O` (stereo partly drawn), the growth in experiment [1] was -39.8% (active); in experiment [2] it was -2.36% (active); in [3] it was 81.8%; in [4], 81.4%; in [5], 11.5%; in [6], 81.3%. Further, the growth was 61.9% in experiment [7]; 46.5% in [8]; 59.7% in experiment [9]; 52.5% in experiment [10]; 22.3% in experiment [11]; 66.1% in experiment [12]. The growth is 12.6% in experiment [13]; 28.2% in experiment [14]; 33.9% in experiment [15]; 27.1% in [16]; 52% in [17]; 38.2% in [18].

`COc1ccc(Nc2ncccc2NC(=O)c2cn(Cc3cccc(Oc4ccccc4)c3)nn2)cc1OC`: the growth is 34.9% in experiment [1]; 73.2% in experiment [2]; 90.8% in experiment [3]; 111% in experiment [4]; 68.2% in experiment [5]; 93.5% in [6]. Further, the growth was 89.5% in experiment [7]; 73.3% in experiment [8]; 72.9% in [9]; 77% in [10]; 49.2% in [11]; 73% in [12]. Further, the growth in experiment [13] was 4.74% (active); in [14], 73%; in experiment [15], 48.5%; in [16] it was 80.7%; in [17], 88.1%; in experiment [18], 57.6%.

`COc1ccc(-c2cc(-c3cc(OC)c(OC)c(OC)c3)c(C#N)c(=O)n2CCCCCC(=O)NO)cc1`: the growth is 78.2% in [1]; 72.8% in [2]; 87% in [3]; 108% in experiment [4]; 100% in experiment [5]; 122% in experiment [6]. Further, the growth in experiment [7] is 101%; in [8] it was 101%; in [9], 85.2%; in [10], 96.1%; in experiment [11], 71.7%; in experiment [12], 99.5%. The growth in experiment [13] was 98.2%; in experiment [14], 101%; in experiment [15], 89%; in experiment [16] it was 88%; in experiment [17], 110%; in experiment [18], 93.4%.

For the molecule `Cn1c(/C=C/[N+](=O)[O-])cc2ccccc21`, the growth was -7.91% (active) in experiment [1]; -17.3% (active) in experiment [2]; 10.8% in experiment [3]; 7.36% (active) in [4]; 94.2% in [5]; 82.4% in experiment [6]. Also, the growth is 0.609% (active) in [7]; 88.3% in experiment [8]; 70.2% in experiment [9]; 59.5% in experiment [10]; 37.4% in experiment [11]; -43.2% (active) in [12]. In addition, the growth is -21.6% (active) in experiment [13]; -70.8% (active) in experiment [14]; -50.5% (active) in experiment [15]; -74% (active) in [16]; -95.1% (active) in experiment [17]; -63.8% (active) in [18].

For the molecule `Cc1cc(C)c(-c2c(O)c(Br)c(-c3c(C)cc(C)c(Br)c3C)c(O)c2Br)c(C)c1Br`, the growth in [1] was 18.5%; in experiment [2] it was 26.3%; in experiment [3], 2.91% (active); in experiment [4], 64.9%; in experiment [5], 23.7%; in experiment [6], 46.7%. Further, the growth is -29.9% (active) in experiment [7]; -24.1% (active) in [8]; 41.5% in experiment [9]; 44.1% in experiment [10]; -19.4% (active) in experiment [11]; 22.2% in experiment [12]. In addition, the growth in experiment [13] was 13.1%; in [14] it was 3.38% (active); in [15], 6.48% (active); in [16], 9.25% (active); in [17], 37.3%; in [18] it was 12.2%.

Take `COC(=O)/C(CCC=C(C)C)=C1\[C@@H](OC(C)=O)C[C@@]2(C)[C@H]1CC(=O)[C@H]1[C@@]3(C)CCC(N4CCCC4)[C@@H](C)[C@@H]3CC[C@@]12C` (stereo partly drawn): the growth was 56.3% in experiment [1]; 85.5% in experiment [2]; 95.7% in experiment [3]; 96.9% in [4]; 97.5% in experiment [5]; 108% in experiment [6]. Besides, the growth in experiment [7] is 102%; in experiment [8], 99.1%; in experiment [9], 89.1%; in experiment [10], 99.3%; in [11], 94.9%; in experiment [12], 92.5%. Besides, the growth in experiment [13] is 97.5%; in experiment [14], 103%; in [15] it was 74.6%; in [16], 84.9%; in experiment [17], 114%; in experiment [18], 105%.

For `Cc1cccc(NC(=O)CSc2nc3ccc([N+](=O)[O-])cc3[nH]2)c1`, the growth in experiment [1] was 96.2%; in experiment [2], 55.5%; in [3], 83.6%; in experiment [4], 99.2%; in experiment [5], 59.3%; in experiment [6], 88.2%. The growth is 87.4% in experiment [7]; 72.7% in experiment [8]; 83.4% in [9]; 74.4% in experiment [10]; 51.8% in experiment [11]; 100% in experiment [12]. The growth in experiment [13] was 72%; in experiment [14] it was 97.9%; in experiment [15], 86.5%; in experiment [16] it was 70%; in [17], 96.9%; in experiment [18], 81.9%.

As for `CC(C)c1ccc(-n2c(=S)[nH]c3sc4c(c3c2=O)CCC(=O)C4)cc1`, the growth was 50% in experiment [1]; 15.9% in experiment [2]; 49.9% in experiment [3]; 68.2% in [4]; 46.5% in [5]; 84.3% in experiment [6]. In addition, the growth in experiment [7] was 63.1%; in experiment [8], 53%; in experiment [9] it was 32.4%; in [10], 44%; in experiment [11], 11.7%; in experiment [12], 26.3%. The growth in experiment [13] was 91.8%; in experiment [14], 48.5%; in experiment [15], 85.4%; in [16] it was 53.5%; in [17], 40.1%; in [18], 18.6%.

As to `CCN(CC)c1ccc(N2C(=O)/C(=C/c3cccs3)SC2=S)cc1`, the growth is 95.4% in experiment [1]; 97% in experiment [2]; 99.6% in experiment [3]; 95.4% in experiment [4]; 81.9% in experiment [5]; 113% in [6]. Further, the growth was 99.4% in experiment [7]; 101% in [8]; 103% in experiment [9]; 96.6% in [10]; 83% in experiment [11]; 102% in experiment [12]. In addition, the growth in [13] is 95.4%; in experiment [14] it was 103%; in experiment [15], 89.9%; in experiment [16], 95.9%; in experiment [17] it was 110%; in [18] it was 100%.

For the molecule `COc1ccc(/C(C)=C(\c2ccc(OCCN3CCCCCC3)cc2)c2ccc(OC(=O)c3ccccc3)cc2)cc1`, the growth in experiment [1] was -8.34% (active); in experiment [2], 19.5%; in [3], 56.5%; in experiment [4], 72.1%; in experiment [5], 42.6%; in [6], 81.4%. Further, the growth in experiment [7] is 46.7%; in experiment [8], 64.6%; in [9], 35.9%; in experiment [10], 60.7%; in experiment [11] it was 43.4%; in experiment [12] it was 63.6%. Moreover, the growth was 63% in experiment [13]; 44.8% in [14]; 13.5% in [15]; 19.4% in experiment [16]; 77.5% in experiment [17]; 38.4% in [18].

Turning to `CN1CCN(Cc2ccc(NC(=O)c3cncc(C#Cc4cncc5[nH]ncc45)c3)cc2C(F)(F)F)CC1`, the growth in experiment [1] was -4.67% (active); in experiment [2], 1.42% (active); in [3], 18.2%; in experiment [4], 4.44% (active); in [5] it was 10.2%; in experiment [6], 8.47% (active). Further, the growth is -43.8% (active) in [7]; 15.8% in experiment [8]; -35.5% (active) in [9]; 57.4% in experiment [10]; 31.3% in experiment [11]; 23.5% in experiment [12]. Besides, the growth in experiment [13] was 2.84% (active); in [14], -29.1% (active); in [15], 20.5%; in [16] it was 1.91% (active); in [17], 6.34% (active); in experiment [18] it was 3.69% (active).
